MARV entry inh: inhibitors of Marburg virus binding or entry into cells; 6.5% of 18,000 active; Marburg virus pseudotype entry/binding inhibition, cell-based; Potency, µM (series often up to 49.2 µM), inactives show top-dose activity change, negative = inhibition, most hits filed as inhibitors
LASV entry inh: inhibitors of Lassa virus binding or entry into cells; Lassa virus pseudotyped entry inhibition, cell-based qHTS; Potency, µM (series often up to 49.2 µM), for the others: at the top dose activity change, negative = inhibition, actives largely listed as inhibitors; 4.1% of 18,000 active; AID 720533
The depositor's hits bear a star; ! = a repeat was not active; [ ] = dose if it differs, or a comment. Most compounds without a hit are left out; they make up all but 8.6% or so of the library. Calls come from the whole dose curve; tested in HEK293 cells. % is set by controls: 0 for no effect and ±100 for the full control effect; potency is the fitted concentration of half-maximal effect.

COc1ccc2c(c1)CCc1cnc(-n3ncc(C(=O)NCC(C)(C)CN(C)C)c3C)nc1-2 was read as MARV entry inh 4.5µM* and LASV entry inh inconclusive.
CCC(=O)O[C@H]1[C@H](O[C@@H]2[C@@H](C)[C@H](O[C@H]3C[C@@](C)(OC)[C@@H](O)[C@H](C)O3)[C@@H](C)C(=O)O[C@H](CC)[C@@](C)(O)[C@H](O)[C@@H](C)C(=O)[C@H](C)C[C@@]2(C)O)O[C@H](C)C[C@@H]1N(C)C was read as MARV entry inh 10µM* and LASV entry inh 25µM*.
O=[S+]1([O-])C[C@@H](N2CCN(CCO)CC2)[C@@H](COCc2ccccc2)N1 was read as MARV entry inh -10% and LASV entry inh -16%.
For C=CCOP1(=O)O[C@H](CC=C)C[C@H](CC=C)O1 (some centres undefined) the results were MARV entry inh inconclusive and LASV entry inh 38%.
`CC(=O)OC[C@H]1O[C@H](CC=NO[C@@H](C)c2cn([C@H](CO)Cc3ccccc3)nn2)C=C[C@@H]1OC(C)=O` gave MARV entry inh 34%[8.59 µM].
Screening CCN1C(=NCCCOC(C)C)NC(c2ccccc2)C(C(=O)OC)=C1C (centres undefined) returned MARV entry inh -3%[8.59 µM] and LASV entry inh 7%[8.59 µM].
CN(C)Cc1ccccc1-c1nc(NCc2ccccc2)c2ccccc2n1 was read as MARV entry inh 10µM* and LASV entry inh inconclusive.
For COc1ccc(N2C[C@H](Cc3ccccc3)[C@@H](CC(=O)Nc3ccccc3)C2=O)cc1 the results were MARV entry inh -27%.
`C[C@@H](C1[C@@H](O)CC2C3C=CC4C[C@@H](O)CC[C@]4(C)[C@H]3CC[C@@]21C)[C@@H]1CCCCN1` (some centres undefined) gave MARV entry inh 11µM* and LASV entry inh 6%.
Screening Cc1ccc(O)cc1Nc1ccnc2cc(-c3ccccn3)ccc12 returned MARV entry inh 14µM* and LASV entry inh inconclusive.
`C#CCCCON=C1C[C@@H](O)[C@H](O)[C@H]2[C@@H]3C(=O)N(c4ccc(F)cc4F)C(=O)[C@@H]3CC[C@@H]12` gave MARV entry inh -8%[8.59 µM] and LASV entry inh 17%[8.59 µM].
For CCC(Oc1ccc(Cl)cc1)C(=O)OC1CC2CCC(C1)N2C (centres undefined) the results were MARV entry inh 6.3µM* and LASV entry inh inconclusive.
For CCCCCCCCc1ccc(-c2ccc(C(=O)O)cc2)cc1 the results were MARV entry inh -1% and LASV entry inh 9%.
Screening CCN(CC)CCOC(=O)C(c1ccccc1)C1CCCCC1 (centres undefined) returned MARV entry inh inconclusive and LASV entry inh -11%.
`O=C(Nc1ccc(Cl)cc1)Nc1ccc(Cl)c(C(F)(F)F)c1` gave MARV entry inh 11µM* and LASV entry inh 14µM*.
For NCCCCCCNS(=O)(=O)c1cccc2ccccc12 the results were MARV entry inh 9% and LASV entry inh inconclusive.
For C[C@H]1CN(c2ccc(Br)cc2)C(=O)[C@H]1CC(=O)Nc1ccc(Br)cc1 the results were MARV entry inh inconclusive and LASV entry inh 14%.
For COC(=O)C1=C(C)N(Cc2ccccc2)C(=NCC2CC2)NC1c1ccc(Br)cc1 (centres undefined) the results were MARV entry inh -10%[8.59 µM] and LASV entry inh 24%[8.59 µM].
C[C@H]1CCC/C=C/[C@@H]2C[C@H](O)C[C@H]2[C@H](O)/C=C/C(=O)O1 was read as MARV entry inh 1.1µM* and LASV entry inh 1.1µM*.
Screening CCCCCC(=O)O[C@@]1(C(C)=O)CCC2C3CCC4=CC(=O)CC[C@@]4(C)C3CC[C@]21C (some centres undefined) returned MARV entry inh 10µM* and LASV entry inh 22µM*.
`CC(C)=CCCC(C)=CCON=C1C[C@@H](O)[C@@H](O)[C@@H]2[C@H]3C(=O)N(c4ccc(F)cc4F)C(=O)[C@@H]3CC[C@H]12` gave MARV entry inh inconclusive and LASV entry inh 8%[8.59 µM].
Screening COc1cc(N)c(Cl)cc1C(=O)OCCN1CCCCC1 returned MARV entry inh -17% and LASV entry inh 5%.
For CCCCCCC(=O)Cc1cc(OC)c(OC)cc1C=C(C(C)=O)C(=O)OC the results were MARV entry inh inconclusive and LASV entry inh 17%[8.59 µM].
Screening COC(=O)[C@]1(C=C2c3ccccc3C[C@H](OC)[C@@H]2C)[C@@H]2CC=C[C@@H]21 returned MARV entry inh -8%[8.59 µM] and LASV entry inh -6%[8.59 µM].
`Cc1cc2c(c(=O)n1Cc1ccccc1)[C@H]1O[C@](CCCCN3C(=O)c4ccccc4C3=O)(Cc3c1ccc1ccccc31)O2` gave MARV entry inh -11%[8.59 µM] and LASV entry inh 19%[8.59 µM].
For CC(C)[C@@H](CO[Si](C)(C)C(C)(C)C)N1CC=CS1(=O)=O the results were MARV entry inh 13% and LASV entry inh -27%.
For Cc1cccc2c(N3CCCC3)nc(CNS(=O)(=O)c3ccccc3F)nc12 the results were MARV entry inh inconclusive and LASV entry inh 5%.
Screening NC1(c2ccc(-c3nc4ccn5c(=O)[nH]nc5c4cc3-c3ccccc3)cc2)CCC1 returned MARV entry inh 6.3µM* and LASV entry inh inconclusive.
`COC[C@H]1O[C@H](c2ccccc2)C=C[C@H]1OCC=C(C)C` gave MARV entry inh 42%[8.59 µM] and LASV entry inh 17%[8.59 µM].
For CC(=O)OC1CC[C@]2(C)C(CCC3C2CC[C@]2(C)C(C4=CC(=O)OC4)C(OC(C)=O)CC32O)C1 (some centres undefined) the results were MARV entry inh 0.71µM* and LASV entry inh 1.4µM*.
For Cc1cc(I)ccc1Nc1c(C(=O)NOCC2CC2)cc(F)c(F)c1F the results were MARV entry inh 11µM* and LASV entry inh inconclusive.
Screening O=C(Nc1n[nH]c2nc(-c3ccco3)c(Br)cc12)C1CC1 returned MARV entry inh inconclusive and LASV entry inh 66%.
COC(=O)[C@H](C(C)C)N(Cc1cc(OC)cc(OC)c1)S(=O)(=O)CCl was read as MARV entry inh -23%.
For O=C(O)COCCN1CCN(C(c2ccccc2)c2ccc(Cl)cc2)CC1 (centres undefined) the results were MARV entry inh 7% and LASV entry inh 2%.
CCN1\C(=C/C=C/C=C/c2sc3ccccc3[n+]2CC)Sc2ccccc21 was read as MARV entry inh 7.1µM* and LASV entry inh 11µM*.
CCCCc1ccc2nc(NC(=O)OC)[nH]c2c1 was read as MARV entry inh -16%[17.8 µM] and LASV entry inh -3%[17.8 µM].
Screening COc1ccc(C(=O)NCc2ccc(OCCN(C)C)cc2)cc1OC returned MARV entry inh -17% and LASV entry inh -12%.
Screening COc1cc2c(cc1CC=C(C)C)C(=O)C[C@@H](c1ccc(O)cc1)O2 returned MARV entry inh inconclusive and LASV entry inh 8.9µM*.
Screening CC(NCCC(c1ccccc1)c1ccccc1)c1ccccc1 (centres undefined) returned MARV entry inh 11µM* and LASV entry inh inconclusive.
`CC(C)=CCN1C(=O)[C@]2(O[C@H](C)CC3=CCCC32)c2c(Br)cccc21` (some centres undefined) gave MARV entry inh 3%[8.59 µM] and LASV entry inh 0%[8.59 µM].
`COC(=O)c1csc(C(=O)c2c[nH]c3ccccc23)n1` gave MARV entry inh -2% and LASV entry inh -1%.
